Results taken from ChEMBL document CHEMBL3988442, “University of Dundee, Small-Polar-MMV Screening Library” (2021).
In all, about 48,000 compounds went through this assay and about 13,000 (27%) showed an effect of 50% or more. This is one part of the list.

tested on: Wolbachia pipientis; test: Anti-Wolbachia Cell-Based Screen; assay type: functional; design: scale not given: in the data most compounds retested in dose-response had high values; details: 5 µM

| SMILES | Percent Effect |
| --- | --- |
| NS(=O)(=O)c1ccc(NCc2ccccc2F)cc1C(F)(F)F | -7.773% |
| CN1CCC(C(=O)N2CCN(Cc3cccc(Cl)c3)CC2)CC1=O (stereo not drawn) | 1.504% |
| CN1CC(C(=O)N2CCN(c3cccc(Cl)c3)C(=O)C2)NC1=O (stereo not drawn) | 98.1% |
| Cc1ncncc1C(=O)N1CCCC(n2ccnc2C)C1 (stereo not drawn) | 90.56% |
| COc1ccc(-c2cc(CN)nc3ccnn23)cc1.Cl | 124.4% |
| Fc1ccccc1C1NCCc2cc3c(cc21)OCCO3 (stereo not drawn) | 96.06% |
| CCN(CC(C)C#N)C(=O)CNc1ccc(C(N)=O)c(C)c1 (stereo not drawn) | 94.3% |
| COc1cc(F)ccc1N(C)Cc1ccccn1 | 9.437% |
| O=C(Nc1ccccn1)N(CCO)Cc1ccsc1 | -7.906% |
| Cc1cc2n(n1)CC(CNCc1ccc(-n3cccn3)nc1)CN2 (stereo not drawn) | -3.824% |
| CCOc1ccc(OC2CCCN(c3cnn(C)c3)C2=O)cc1 (stereo not drawn) | 7.424% |
| Cc1ccc2nc(NCCN3CCOCC3)n(C)c(=O)c2c1 | 2.729% |
| O=C(NCCn1nc(-n2cncn2)ccc1=O)c1ccccc1Br | 41.16% |
| COc1cc(NC(=O)c2cc(C)sc2C)c(C(=O)N(C)C)cc1OC | -0.1136% |
| COCCN1CCN(S(=O)(=O)c2ccccc2)Cc2cccnc21.O=C(O)C(F)(F)F | 100.4% |
| CC(O)CCN(C)c1nc2ccccc2c(=O)[nH]1 (stereo not drawn) | 20.77% |
| CN1CCN(C(=O)CCc2cccnc2)c2ccc(F)cc21 | -6.701% |
| O=C(c1cccnc1)N1CCOC(c2ccc(-c3cncnc3)cn2)C1 (stereo not drawn) | 91.28% |
| COc1cc(CNCc2c(C)nn(CC(C)C)c2N(C)C)ccn1 | 90.35% |
| CNC(=O)c1cn2cc(-c3cccc(Cl)c3)n(CC3CC3)c(=O)c2n1 | -6.691% |
| NC1CCc2c(ccc(=O)n2Cc2ccncc2)C1 (stereo not drawn) | -38.16% |
| CCC(C)Oc1cc(C(=O)Nc2nccs2)ccn1 (stereo not drawn) | -12.97% |
| CCc1ccc2nc(C)cc(C(=O)N3C[C@H]4CCC[C@@]4(CO)C3)c2c1 | -46.54% |
| CC(C)CN(c1cn[nH]c1)S(=O)(=O)c1cccc(C#N)c1 | -11.66% |
| Cn1ncnc1CNc1ccc2c(c1)N(C(=O)OC(C)(C)C)CCC2 | 21.04% |
| O=C1CCCN1Cc1ncn2c1CN(C(=O)C1CC=CC1)CCC2 | 99.96% |
| CN(C)C(=O)c1nc2c(s1)CCN(C(=O)c1ccc(Cl)cc1)CC2 | -17.04% |

| SMILES | Percent Effect |
| --- | --- |
| CC(CC(F)(F)F)NCc1ccccc1-n1ccnc1 (stereo not drawn) | 3.95% |
| Cc1noc(C(C)N2CCN(c3ncnc4sccc34)CC2)n1 (stereo not drawn) | -36.26% |
| CC(C)N1CCOCC2(CN(Cc3nccs3)CCO2)C1.O=C(O)C(F)(F)F.O=C(O)C(F)(F)F (stereo not drawn) | 13.74% |
| CN(C)S(=O)(=O)N1C[C@@H]2CN(Cc3ccoc3)CCO[C@@H]2C1.O=C(O)C(F)(F)F | -19.85% |
| CCS(=O)(=O)N1CCC2(CC1)CC[C@@]1(C(=O)NC)CN(C(C)=O)C[C@@H]21 | 0.6663% |
| CN(C)S(=O)(=O)N1CCC(C)(c2ncc(C(N)=O)s2)CC1 | 173.8% |
| NC(=O)CN1C(=O)CO[C@H]2CN(Cc3ccc(C(F)(F)F)cc3)C[C@H]21 | -2.639% |
| CN(C)Cc1cn2c(n1)CN(C1CCOC1)CC2 (stereo not drawn) | 93.96% |
| Cc1nc(NC(=O)C2CCCN(C(=O)C3CC3)C2)sc1C (stereo not drawn) | 22.45% |
| COCCn1nc(C(=O)N2CCN(C)CC2C)ccc1=O (stereo not drawn) | -13.53% |
| O=C(Cn1cc(I)cn1)N1CCCC1 | 17.91% |
| CC(C)c1noc(CN2CCCC2c2noc(C(C)C)n2)n1 (stereo not drawn) | 108.9% |
| O=c1cc(CNCc2ccc3c(c2)OCO3)nc2ccccn12 | 121% |
| CCc1sc(C(=O)Nc2cnn(CC(=O)NC3CC3)c2)cc1C | -4.419% |
| Cc1nc2n(n1)CC(NCc1ccccc1OCC(=O)N(C)C)CC2 (stereo not drawn) | 1.473% |
| CCc1nnc(CN(C)c2nc(C3CCCC3)nc3c2cnn3C)o1 | -12.86% |
| N#Cc1ccc(CN2CCC(CCc3ccc(O)cc3)CC2)cc1 | -49.48% |
| Cc1ccc(N2CCOCC3(CCCN(c4ncc(F)cn4)C3)C2)nn1 (stereo not drawn) | 110.3% |
| COc1ccc(N2CCCC3(C2)CN(c2cccnc2)CCO3)cc1.O=C(O)C(F)(F)F (stereo not drawn) | 0.9473% |
| O=C1CCC(C(=O)N2CCOC(Cc3ccccc3Cl)C2)=NN1 (stereo not drawn) | -0.3624% |
| O=C(O)C(F)(F)F.O=C(c1ccc(F)cc1)N1CCC2(CCN(Cc3ccccn3)C2=O)C1 (stereo not drawn) | 89.07% |
| CCN(C)C(=O)CN1CCC(c2cc(N3CCOCC3)nc(C)n2)CC1 | 11.68% |
| CC(C)c1cc(C(=O)N2Cc3ccccc3CC2C(=O)O)nn1C (stereo not drawn) | 14.25% |
| Cc1c(-c2nc(-c3cccc(CN4CCOCC4)c3)no2)cnn1C | -3.312% |
| COc1c(CNC2CCN(c3ncccn3)CC2)c(C(C)C)nn1C | -7.484% |
| COc1ccccc1OCC(=O)NS(=O)(=O)c1ccc(F)cc1F | -4.254% |
